# In PubChem BioAssay (NCI):
# Compounds without any hit were thinned out: in the full panel of roughly 83,000, 20% have a hit.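 How to read the values: 0–100, growth inhibition (40 = 60% inhibited); 0, no net growth; -100 to 0, cell death (-40 = 40% of starting cells died; -100 = all dead).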 Unmarked numbers belong to inactive results. Calls of active or inactive are those of the source. How the source made its calls: active means growth percent below 10; inactive means the rest.
# Key:
# Test in all cases: NCI-60 one-dose screen, 48 h (100 = growth as untreated, 0 = no growth, -100 = all killed)
# Conditions in all cases: 10 µM
# HCT-15 colon = test system: HCT-15 colon
# HT29 colon = test system: HT29 colon
# SNB-75 CNS = test system: SNB-75 CNS
# SNB-19 CNS = test system: SNB-19 CNS
# U251 CNS = test system: U251 CNS
# PC-3 prostate = test system: PC-3 prostate
# SK-MEL-5 melanoma = test system: SK-MEL-5 melanoma
# UACC-62 melanoma = test system: UACC-62 melanoma
# LOX IMVI melanoma = test system: LOX IMVI melanoma
# SK-MEL-28 melanoma = test system: SK-MEL-28 melanoma
# EKVX NSCLC = test system: EKVX NSCLC
# SN12C renal = test system: SN12C renal
# TK-10 renal = test system: TK-10 renal
# ACHN renal = test system: ACHN renal
# CAKI-1 renal = test system: CAKI-1 renal
# A498 renal = test system: A498 renal
# CCRF-CEM leukemia = test system: CCRF-CEM leukemia
# MOLT-4 leukemia = test system: MOLT-4 leukemia
# UO-31 renal = test system: UO-31 renal
SMILES,growth (HCT-15 colon),growth (HT29 colon),growth (SNB-75 CNS),growth (SNB-19 CNS),growth (U251 CNS),growth (PC-3 prostate),growth (SK-MEL-5 melanoma),growth (UACC-62 melanoma),growth (LOX IMVI melanoma),growth (SK-MEL-28 melanoma),growth (EKVX NSCLC),growth (SN12C renal),growth (TK-10 renal),growth (ACHN renal),growth (CAKI-1 renal),growth (A498 renal),growth (CCRF-CEM leukemia),growth (MOLT-4 leukemia),growth (UO-31 renal)
CCCCCOC(=O)Nc1nc(=O)n(C2O[C@H](C)[C@@H](O)[C@H]2O)cc1F (stereo not given in full),101%,99.9%,77.1%,101%,94.8%,90.9%,99.8%,95%,100%,115%,99.2%,99.5%,98.5%,99.6%,90.5%,82.3%,96.7%,103%,–
CCc1cc(Cl)c(OC)c(C(=O)NCC2CCCN2CC)c1O (stereo not given),91.8%,89.5%,67.1%,91.2%,83.8%,73.7%,83.4%,97%,90.6%,109%,82.4%,92.5%,104%,88.5%,–,70.1%,96%,88%,61.4%
O=C1/C=C/[C@@H](O)[C@@H]2C[C@@H](O)C[C@H]2/C=C/CCC[C@H](CCc2ccc(C(F)(F)F)cc2)O1,-3.05% (active),-36.7% (active),-13.5% (active),17.6%,12.1%,8.76% (active),-87.2% (active),6.89% (active),-71.8% (active),2.07% (active),3.27% (active),1.34% (active),-40% (active),8.15% (active),8.3% (active),-29.7% (active),-11% (active),-21.5% (active),1.2% (active)
Cc1ccc(C(=O)/C=C/c2ccccc2)s1,107%,107%,106%,99.1%,95.8%,111%,99.9%,97.4%,79.1%,114%,82.3%,103%,108%,121%,92.4%,90.5%,99.8%,100%,77.7%
O=C(CSc1nnc(-c2ccc(Cl)cc2)o1)Nc1ccc(C(=O)/C=C/c2ccc(Cl)cc2)cc1,107%,99%,98.1%,94.6%,104%,92.8%,94.1%,87.6%,98%,110%,129%,95.9%,118%,114%,–,94.7%,–,92.6%,69.4%
Nc1nc(Cl)nc2c1ncn2C1O[C@H](CO)[C@@H](O)[C@@H]1F (stereo not given in full),48.1%,41.2%,37%,19%,27%,60.5%,32.1%,-10.3% (active),4.83% (active),73.8%,38.1%,14.5%,64.5%,3.32% (active),-25.9% (active),15.6%,2.64% (active),-4.67% (active),0.968% (active)
O=C(CNc1nnc(-c2cccnc2SCc2ccccc2)s1)Nc1nc(Cl)cc(Cl)n1,108%,123%,74.1%,103%,119%,112%,113%,108%,105%,110%,112%,103%,125%,119%,102%,121%,–,95.4%,77.4%
CC1/C=C/C=C/C=C/C=C/C=C/C=C/C=C/C(O[C@@H]2O[C@H](C)[C@H](O)[C@@H](O)[C@@H]2N)CC(O)C(C(=O)O)C(O)CC(=O)CC(O)CC(O)CC(O)CC(=O)CCCC(=O)CC(=O)OC1C(C)CC(C)C(O)CC(=O)c1ccc(N)cc1 (stereo not given in full),-95.5% (active),-76.7% (active),-96.6% (active),-99% (active),-100% (active),-95.7% (active),-99% (active),-98.7% (active),-96.9% (active),-94.3% (active),-98.6% (active),-93.4% (active),-96.8% (active),-99.7% (active),-98.2% (active),-98.4% (active),-59.2% (active),-72.2% (active),-96.4% (active)
C[C@@H](O)[C@H]1C(=O)N2C(C(=O)O)=C(SCCN=CN)C[C@H]12,8.86% (active),-3.23% (active),0.941% (active),8.6% (active),2.44% (active),1.74% (active),-87.2% (active),-38.8% (active),-42.6% (active),-41.3% (active),7.62% (active),2.27% (active),-0.459% (active),-30.6% (active),-28.2% (active),-36.4% (active),4.2% (active),-13.9% (active),-50.4% (active)
COc1ccccc1/C=N\N/C(N)=N\N=C\c1ccccc1OC,1.27% (active),-1.01% (active),21.5%,35.3%,5.71% (active),29.3%,-30% (active),19.7%,5.74% (active),56.9%,26.1%,18.4%,–,20.5%,-7% (active),-66.5% (active),-19.6% (active),4.77% (active),14.1%
Cc1cc(C)nc(NS(=O)(=O)c2ccc(Nc3nc4nc(NCc5ccccc5)nc(-c5ccc(O)cc5)c4c(=O)[nH]3)cc2)n1,18.5%,32.2%,48.2%,28.2%,11.9%,1.02% (active),4.9% (active),21.8%,23.4%,32.7%,26.7%,33.1%,10.3%,15.6%,33.1%,42.5%,19.6%,-1.75% (active),10.9%
CN1C(C(=O)Nc2ccccn2)=C(O)c2sc(Cl)cc2S1(=O)=O,112%,103%,89.5%,104%,95.4%,87.9%,102%,92.4%,96%,102%,102%,103%,104%,100%,92.4%,90.1%,87.4%,110%,78.8%
C[C@@H](O)[C@H]1C(=O)N2C(C(=O)O)=C(SC3CN[C@H](C(=O)N(C)C)C3)[C@H](C)[C@H]12 (stereo not given in full),104%,103%,94.1%,119%,99.3%,92.4%,102%,99.4%,96.4%,109%,104%,99.5%,106%,96.9%,95.2%,88.8%,-40.1% (active),116%,78.7%
Cc1cc(Cl)ccc1Nc1nc(C(F)(F)F)ccc1C(=O)N/N=C/c1c(Cl)cccc1Cl,9.11% (active),3.29% (active),-16.4% (active),13.5%,-1.74% (active),-13.7% (active),-85.4% (active),-12.9% (active),10%,24.7%,0.628% (active),6.51% (active),–,-8.52% (active),-22.7% (active),-60.8% (active),-18% (active),-16.8% (active),4.21% (active)
O=S(=O)(O)c1ccc(Cl)cc1,100%,93.6%,100%,102%,101%,96.5%,98.3%,99.8%,96.3%,113%,105%,100%,88.2%,104%,–,110%,106%,98.7%,88.7%
COc1cc(C(=O)/C(C)=C/c2c[nH]c3ccccc23)cc(OC)c1OC,9.94% (active),5.62% (active),36.3%,34%,18.1%,19.8%,-36.4% (active),40.2%,17.8%,66.2%,33.5%,26.3%,62.3%,28.1%,34.1%,24.8%,–,17.5%,48.8%
